Reference: PubChem BioAssay
Inconclusive results are not listed. Activity calls are given as the source filed them.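 How the source made its calls, unless noted: active means normalized viability below 100% at a tested concentration; inactive means the rest.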

Legend:
[1] = viability loss in pontine glioma line – cell-based, SU-DIPG-XVII, MIPE5.0, CellTiter-Glo, qHTS, dose response (AID 1347060; cut-off not given, nearly all actives have AC50 up to about 26 µM); settings: CellTiter-Glo ATP luminescence
[2] = viability loss in pontine glioma line – cell-based, SU-DIPG-XXV, MIPE5.0, CellTiter-Glo, qHTS, dose response (AID 1347065; cut-off not given, nearly all actives have AC50 up to about 26 µM;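 further: cells exposed to compound for 48 hours before ATP readout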); settings: CellTiter-Glo ATP luminescence
[3] = growth inhibition of DIPG cells – cell-based, MIPE5.0 library, qHTS (AID 1347068; cut-off not given, nearly all actives have IC50 up to about 30 µM); settings: SU-DIPG-XXV viability
[4] = viability loss with induced miR-34 in A549 – imaging, A549 dox-inducible miR-34, nuclei and caspase counts, primary screen (AID 1347080;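 active means compounds whose cell count with miR-34 switched on is under 0.7 times the count with it off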); settings: A549 miR-34 inducible, Hoechst nuclei count, 48 h
[5] = MELAS cybrid and Rieske KO viability enhancers – cell-based, MELAS cybrids, Rieske KO mouse fibroblasts, CellTiter-Glo, primary screen (AID 1508586;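 active means mean z-score across replicates of 1.96 or higher in either the MELAS or the Rieske mutant cell line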;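 further: z relative to plate mean and SD of compound and empty wells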); settings: low glucose
[6] = drug combination growth inhibition, ovarian cancer – cell-based, oncology-focused library, rucaparib conditional, profiling panel (AID 1508598); settings: patient-derived ovarian cancer cells, CellTiter-Glo viability, 144 h, stronger effect = lower value
[7] = growth inhibition, single agent or in combination, cell-based, chromothripsis tumors, cisplatin or BGB combos (AID 1671449; in the data active means inhibition above about 80%;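 further: cells exposed for 96 hours; 0% = vehicle DMSO and 100% = killing by high DMSO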); settings: LFS_MB_P medulloblastoma cells
[8] = growth inhibition, single agent and combos, cell-based, chromothripsis tumors, cisplatin or BGB combos (AID 1671450; in the data active means inhibition above about 80%;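 further: cells exposed to compound for four days; 0% = vehicle DMSO and 100% = cell killing by high DMSO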); settings: HDN33 neuroblastoma cells, stronger effect = higher value
[9] = growth inhibition, single agents and combos, ICB984, cell-based, cisplatin or BGB combos, synergistic combos for chromothripsis tumors (AID 1671451; call rule not given here;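 further: cells exposed for 96 hours before readout; 0% = vehicle DMSO and 100% = killing by high DMSO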); settings: ICB984 medulloblastoma cells, drug combinations, stronger effect = higher value
[10] = growth inhibition, single agents and combos, LFS_MB_1R, cell-based, cisplatin or BGB combos, synergistic combos for chromothripsis tumors (AID 1671452; in the data active means inhibition above about 80%;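 further: cells exposed for 96 hours before readout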); settings: LFS_MB_1R medulloblastoma cells, stronger effect = higher value
[11] = growth inhibition, single agents and combos, HTB85, cell-based, BGB or cisplatin IC20 combos, synergistic combos for chromothripsis tumors (AID 1671453; in the data active means inhibition above about 80%;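 further: cells exposed for 96 hours before readout; 0% = vehicle DMSO and 100% = high DMSO killing control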); settings: HTB85 osteosarcoma cells, drug combinations, stronger effect = higher value
[12] = growth inhibition, single agents and combos, CRL2098, cell-based, BGB or cisplatin IC20 combos, synergistic combos for chromothripsis tumors (AID 1671454; in the data active means inhibition above about 80%;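 further: cells exposed for 96 h before readout; 0% = vehicle DMSO and 100% = killing by high DMSO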); settings: CRL2098 osteosarcoma cells, drug combinations, stronger effect = higher value
[13] = growth inhibition, single agents and combos, HD-MB03, cell-based, BGB or cisplatin IC20 combos, synergistic combos for chromothripsis tumors (AID 1671455; in the data active means inhibition above about 83%;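 further: 0% = vehicle DMSO and 100% = high DMSO as cytotoxic control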); settings: HD-MB03 medulloblastoma cells, stronger effect = higher value
[14] = growth inhibition, single agents and combos, UWB1.289, cell-based, BGB or cisplatin combos, synergistic combos for chromothripsis tumors (AID 1671456; in the data active means inhibition above about 80%;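 further: cells exposed to compound for four days; 0% = vehicle DMSO and 100% = killing by high DMSO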); settings: UWB1.289 ovarian carcinoma cells, stronger effect = higher value
[15] = growth inhibition, single agents and combos, LFS_MB_2R, cell-based, cisplatin combos, synergistic combos for chromothripsis tumors (AID 1671457; in the data active means inhibition above about 80%;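 further: cells exposed to compound for four days before readout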); settings: LFS_MB_2R medulloblastoma cells, stronger effect = higher value
[16] = growth inhibition, MDA-MB-436, cell-based, BGB or cisplatin combos, synergistic combos for chromothripsis tumors (AID 1671458; call rule not given here;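 further: cells exposed for 96 hours; 0% = vehicle DMSO and 100% = killing by high DMSO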); settings: MDA-MB-436 breast carcinoma growth inhibition, drug combinations, stronger effect = higher value
[17] = UWB1.289_BRCA1 ovarian cancer growth, cell-based, BGB or cisplatin combinations (AID 1671459; in the data active means inhibition above about 80%); settings: UWB1.289 BRCA1 ovarian carcinoma, drug combinations, stronger effect = higher value
[18] = drug combination toxicity in non-malignant astrocytes – cell-based, BGB or cisplatin IC20 combos, cytotoxicity control for chromothriptic childhood tumor combination screen (AID 1671460; in the data active means inhibition above about 80%;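 further: cells exposed to compounds for 96 hours before viability readout; 0% = vehicle and 100% = killing control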); settings: Human astrocytes, viability inhibition, drug combinations, at 0.5 µM, stronger effect = higher value
[19] = BT084 cell growth, single and combined drugs, ICGC_MB145, cisplatin and BGB IC40 combos (AID 1671461; in the data active means inhibition above about 80%;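 further: cells exposed to drugs for 96 hours; 0% = vehicle DMSO and 100% = high DMSO full killing control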); settings: BT084 medulloblastoma cells, drug combinations, stronger effect = higher value
[20] = RCMB18 cell growth, single agent and combined, cisplatin and BGB IC40 combos (AID 1671462; in the data active means inhibition above about 80%;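 further: cells exposed to compound for four days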); settings: RCMB18 medulloblastoma cells, stronger effect = higher value
[21] = CRL1545 cell growth, single agent and combined, cisplatin and BGB IC20 combos (AID 1671464; in the data active means inhibition above about 80%;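 further: cells exposed to compound for 96 hours before readout; 0% = vehicle DMSO and 100% = high DMSO killing control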); settings: CRL1545 osteosarcoma cells, stronger effect = higher value
[22] = measured here: combination with BGB IC40, at 0.05 µM
[23] = measured here: with BGB IC20 combination, at 0.5 µM
[24] = measured here: with cisplatin IC20 combination, at 0.5 µM
[25] = measured here: combination with cisplatin, at 0.5 µM
[26] = measured here: combination with cisplatin, at 5 µM

For COc1ccc(-n2c(SCCCN3C(=O)c4cccc5cccc(c45)C3=O)nnc2-c2ccncc2)cc1, the outcome [1] was “inactive”, the outcome [2] was “inactive” and the outcome [3] was “inactive”. The fold change ([4]; stronger effect = lower value, cell number ratio, induced over uninduced) was 0.884 (inactive), the fold change ([4]; measured here: relative caspase fold change +Dox/-Dox) was 0.42 and the cell count ([4]; measured here: total cells with miR-34 induction, stronger effect = lower value) was 6580. For the same compound, the cell count ([4]; measured here: total cells without miR-34 induction) was 7440, the z-score ([5]; MELAS cybrid survival, CellTiter-Glo 48 h, stronger effect = higher value) was -0.376 (inactive) and the z-score ([5]; Rieske KO mouse fibroblast survival, CellTiter-Glo 72 h) was 1.13. The viability ([6]; at 0.000305 µM, OCI-C5x cells, with rucaparib 10 µM, 100% = cells with rucaparib alone) was 118% (inactive), the viability ([6]; at 0.000305 µM, OCI-C5x cells, without rucaparib) was 116% (inactive) and the viability ([6]; at 0.000305 µM, OCI-P5x cells, with rucaparib 20 µM, 100% = cells with rucaparib alone) was 101% (inactive). For the same compound, the viability ([6]; at 0.000305 µM, OCI-P5x cells, without rucaparib) was 100% (inactive), the viability ([6]; at 0.00122 µM, OCI-C5x cells, with rucaparib 10 µM, 100% = cells with rucaparib alone) was 120% (inactive) and the viability ([6]; at 0.00122 µM, OCI-C5x cells, without rucaparib) was 121% (inactive). The viability ([6]; at 0.00122 µM, OCI-P5x cells, with rucaparib 20 µM, 100% = cells with rucaparib alone) was 101% (inactive), the viability ([6]; at 0.00122 µM, OCI-P5x cells, without rucaparib) was 99.9% (active) and the viability ([6]; at 0.00488 µM, OCI-C5x cells, with rucaparib 10 µM, 100% = cells with rucaparib alone) was 117% (inactive). For the same compound, the viability ([6]; at 0.00488 µM, OCI-C5x cells, without rucaparib) was 117% (inactive), the viability ([6]; at 0.00488 µM, OCI-P5x cells, with rucaparib 20 µM, 100% = cells with rucaparib alone) was 94.7% (active) and the viability ([6]; at 0.00488 µM, OCI-P5x cells, without rucaparib) was 104% (inactive). For the same compound, the viability ([6]; at 0.0195 µM, OCI-C5x cells, with rucaparib 10 µM, 100% = cells with rucaparib alone) was 125% (inactive), the viability ([6]; at 0.0195 µM, OCI-C5x cells, without rucaparib) was 121% (inactive) and the viability ([6]; at 0.0195 µM, OCI-P5x cells, with rucaparib 20 µM, 100% = cells with rucaparib alone) was 102% (inactive). The viability ([6]; at 0.0195 µM, OCI-P5x cells, without rucaparib) was 101% (inactive), the viability ([6]; at 0.0781 µM, OCI-C5x cells, with rucaparib 10 µM, 100% = cells with rucaparib alone) was 125% (inactive) and the viability ([6]; at 0.0781 µM, OCI-C5x cells, without rucaparib) was 118% (inactive). For the same compound, the viability ([6]; at 0.0781 µM, OCI-P5x cells, with rucaparib 20 µM, 100% = cells with rucaparib alone) was 95.3% (active), the viability ([6]; at 0.0781 µM, OCI-P5x cells, without rucaparib) was 98.1% (active) and the viability ([6]; at 0.313 µM, OCI-C5x cells, with rucaparib 10 µM, 100% = cells with rucaparib alone) was 138% (inactive). The viability ([6]; at 0.313 µM, OCI-C5x cells, without rucaparib) was 130% (inactive), the viability ([6]; at 0.313 µM, OCI-P5x cells, with rucaparib 20 µM, 100% = cells with rucaparib alone) was 95.5% (active) and the viability ([6]; at 0.313 µM, OCI-P5x cells, without rucaparib) was 77.9% (active). The viability ([6]; at 1.25 µM, OCI-C5x cells, with rucaparib 10 µM, 100% = cells with rucaparib alone) was 129% (inactive), the viability ([6]; at 1.25 µM, OCI-C5x cells, without rucaparib) was 128% (inactive) and the viability ([6]; at 1.25 µM, OCI-P5x cells, with rucaparib 20 µM, 100% = cells with rucaparib alone) was 89.8% (active). For the same compound, the viability ([6]; at 1.25 µM, OCI-P5x cells, without rucaparib) was 77.7% (active), the viability ([6]; at 5 µM, OCI-C5x cells, with rucaparib 10 µM, 100% = cells with rucaparib alone) was 113% (inactive) and the viability ([6]; at 5 µM, OCI-C5x cells, without rucaparib) was 123% (inactive). The viability ([6]; at 5 µM, OCI-P5x cells, with rucaparib 20 µM, 100% = cells with rucaparib alone) was 98.5% (active), the viability ([6]; at 5 µM, OCI-P5x cells, without rucaparib) was 86.5% (active) and the inhibition ([7]; at 0.5 µM, stronger effect = higher value) was 9.82% (inactive). For the same compound, the inhibition ([7]; measured here: combination with BGB IC20, at 0.005 µM) was 9.58%, the inhibition ([7]; measured here: combination with BGB IC40, at 0.005 µM) was -35.2% and the inhibition [7, 22] was -11%. It also gave an inhibition ([7]; measured here: combination with cisplatin, at 0.5 µM, stronger effect = higher value) of 82.2%, an inhibition ([7]; measured here: combination with cisplatin, at 5 µM, stronger effect = higher value) of -43.7% and an inhibition ([8]; BGB combo, at 5 µM) of -3.81%. The inhibition ([8]; at 0.5 µM) was 4% (inactive), the inhibition ([8]; cisplatin combo, at 5 µM) was 14.9% and the inhibition [8, 23] was -3.11%. For the same compound, the inhibition [8, 24] was 10.7%, the inhibition ([8]; single agent, at 5 µM) was 26.4% and the inhibition ([9]; BGB IC20 combo, at 0.005 µM) was -14.7%. For the same compound, the inhibition ([9]; BGB IC40 combo, at 0.005 µM) was -33.9%, the inhibition ([9]; BGB IC40 combo, at 0.05 µM) was -28.6% and the inhibition ([9]; at 0.5 µM) was -17.9% (inactive). The inhibition ([9]; cisplatin combo, at 0.05 µM) was -33.7%, the inhibition ([9]; cisplatin combo, at 0.5 µM) was -25.4% and the inhibition ([9]; cisplatin combo, at 5 µM) was -32.6%. For the same compound, the inhibition ([9]; measured here: 5 uM single agent, at 5 µM) was -15.5%, the inhibition ([10]; at 0.5 µM) was -13.2% (inactive) and the inhibition [10, 22] was -35.9%. The inhibition [10, 25] was -19.9%, the inhibition [10, 26] was -31.3% and the inhibition ([11]; at 0.5 µM) was -0.55% (inactive). It also gave an inhibition ([11]; measured here: with BGB IC20, at 0.5 µM) of 6.74%, an inhibition ([11]; measured here: with BGB IC20, at 5 µM) of 0.541% and an inhibition ([11]; measured here: with cisplatin IC20, at 0.5 µM) of -17.9%. The inhibition ([11]; measured here: with cisplatin IC20, at 5 µM) was -0.549%, the inhibition ([11]; single agent, at 5 µM) was 19.7% and the inhibition ([12]; at 0.5 µM) was -27.6% (inactive). For the same compound, the inhibition ([12]; measured here: combination with BGB at IC20, at 0.5 µM) was -23.3%, the inhibition ([12]; measured here: combination with cisplatin at IC20, at 0.5 µM) was -22.2% and the inhibition ([13]; at 0.5 µM) was -0.19% (inactive). For the same compound, the inhibition ([13]; measured here: combo with BGB at IC20, at 0.5 µM) was -1.2%, the inhibition ([13]; measured here: combo with cisplatin at IC20, at 0.5 µM) was 6.56% and the inhibition ([14]; at 0.5 µM) was 1.01% (inactive). For the same compound, the inhibition ([14]; measured here: inhibition with BGB combination, at 0.05 µM) was -4.64%, the inhibition ([14]; measured here: inhibition with cisplatin combination, at 0.05 µM) was -4.19% and the inhibition ([15]; at 0.5 µM) was -15% (inactive). The inhibition [15, 25] was -8.95%, the inhibition [15, 26] was -20.5% and the inhibition ([16]; at 0.5 µM) was -5.31% (inactive). It also gave an inhibition ([16]; measured here: BGB combination, at 0.5 µM) of -12%, an inhibition ([16]; measured here: BGB combination, at 5 µM) of -10.9% and an inhibition ([16]; measured here: cisplatin combination, at 0.5 µM) of -2.01%. The inhibition ([16]; measured here: cisplatin combination, at 5 µM) was -2.78%, the inhibition ([17]; BGB combination, concentration series, at 5 µM) was 7.08% and the inhibition ([17]; at 0.5 µM) was 1.18% (inactive). The inhibition ([17]; cisplatin combination, concentration series, at 5 µM) was 13.2%, the inhibition [18] was 16% (inactive) and the inhibition ([18]; measured here: combo with BGB IC20) was 24.6%. For the same compound, the inhibition ([18]; measured here: combo with cisplatin IC20) was 15.9%, the inhibition ([19]; at 0.5 µM) was 3.66% (inactive) and the inhibition ([19]; cisplatin combination, at 0.5 µM) was 8.14%. For the same compound, the inhibition ([19]; cisplatin combination, at 5 µM) was -2.96%, the inhibition ([19]; measured here: BGB IC40 combination 0.05 uM, at 0.05 µM) was 15.7% and the inhibition ([19]; single agent, at 5 µM) was -22%. The inhibition ([20]; at 0.5 µM) was -7.05% (inactive), the inhibition ([20]; cisplatin combo, at 5 µM) was 17.7% and the inhibition ([20]; measured here: BGB IC40 combination, at 0.05 µM) was -27.1%. The inhibition [20, 25] was 26.9%, the inhibition ([20]; single agent, at 5 µM) was -22.4% and the inhibition ([21]; at 0.5 µM) was -5.28% (inactive). For the same compound, the inhibition [21, 23] was -6.44%, the inhibition [21, 24] was -4.7% and the inhibition ([21]; single agent, at 0.05 µM) was -13.5%. For the same compound, the inhibition ([21]; single agent, at 5 µM) was 7.92%.
